# From PubChem BioAssay
# Sfp PPTase inh: inhibitors of Bacillus subtilis Sfp phosphopantetheinyl transferase; 310,000 tested, 3.5% active; Potency, µM, inactives show largest response in the series, negative = inhibition, usual class: inhibitors; Biochemical Sfp PPTase activity, qHTS; Q9F4F7;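 also: the enzyme is Sfp with the accession as filed and its product quenches rhodamine fluorescence; potency is read from the fitted curve at half-maximal effect; 0% = enzyme reaction without inhibitor and -100% = no enzyme wells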
#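 Sfp 15 nM + cpd, 15 min RT; start w/ rhodamine-CoA 5 uM, BHQ-2-YbbR 12.5 uM (final); 50 mM Hepes pH 7.6, 10 mM MgCl2, 0.01% NP-40, 0.01% BSA; read 525/598 nm at 0 and 30 min.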
# Tau FP inhib: blocks human tau fibril formation measured by polarization; K18 P301L tau heparin fibrillization, Alexa594 FP, 6 h; P10636; 280,000 tested, 0.39% active; Potency, µM (doses to about 57.7 µM), without a hit: at the highest dose activity, negative = inhibition, usual class: inhibitors; also: potency is read from the fitted curve at half-maximal effect; % is scaled to controls: 0 for no effect and ±100 for the full control effect; nearly all actives have a fitted effect of over 55% in size
# Target sequence (P10636 561-689 P618L limits assumed): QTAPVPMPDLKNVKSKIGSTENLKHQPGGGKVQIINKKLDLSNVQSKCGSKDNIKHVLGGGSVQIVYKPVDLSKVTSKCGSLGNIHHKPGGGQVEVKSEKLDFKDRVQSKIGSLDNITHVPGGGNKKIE
#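 Heparin (20 uM) drove fibril formation of recombinant tau K18 P301L, 15 uM unlabeled with 0.24 uM Alexa 594 label, for 6 hr at 37 C in 100 mM sodium acetate pH 7. Fluorescence polarization (555/632 nm) read 1 hr after 30 uM ThT.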
# PLK1 PBD inh: PLK1 (human) polo-box domain binding inhibition | P53350 | Plk1 PBD binding of FITC phosphopeptide, fluorescence polarization | Potency, µM, without a hit: max response, negative = inhibition, usual class: inhibitors | 360,000 tested, 2.8% active | AID 720504; also: potency is read from the fitted curve at half-maximal effect; series mostly up to about 57 µM; % is scaled to controls: 0 for no effect and ±100 for the full control effect; nearly all actives have a fitted effect of over 65% in size
# Tau fluor cs: counter-screen for tau fibril formation inhibitors | 280,000 tested, 0.93% active | Potency, µM (series often up to 57.7 µM), inactives show at the top dose activity change, negative = decrease | tau K18 P301L Alexa594 fluorescence, heparin fibrillization | AID 1463; also: potency is read from the fitted curve at half-maximal effect; % is scaled to controls: 0 for no effect and ±100 for the full control effect; nearly all actives have a fitted effect of over 55% in size
#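 Human K18 P301L tau (15 uM unlabeled plus 0.24 uM Alexa 594-labeled, final) in 100 mM sodium acetate pH 7 was mixed with compound and 20 uM heparin and incubated 6 hr at 37 C.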
# Tau ThT inhib: blocks human tau fibril formation measured by thioflavin T; P10636; Potency, µM (titrated, usually from 57.4 µM), inactives show top-dose activity, negative = inhibition, usual class: inhibitors; recombinant tau K18 P301L (four-repeat tau fragment), heparin-induced fibrillization, ThT fluorescence; 270,000 tested, 2.1% active; also: potency is read from the fitted curve at half-maximal effect; % is scaled to controls: 0 for no effect and ±100 for the full control effect; nearly all actives have a fitted effect of over 55% in size
#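 Heparin-induced (20 uM) aggregation of recombinant human K18 P301L tau, 15 uM unlabeled with 0.24 uM labeled, pH 7 acetate buffer, 6 hr at 37 C with compound. Fibrils quantified by 30 uM ThT fluorescence after 1 hr ambient incubation.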
# VDR inhibitor: vitamin D3 receptor (human) inhibition. 400,000 tested, 0.93% active. VDR-SRC2-3 peptide fluorescence polarization, 2 h. Potency, µM, inactives show max response, negative = inhibition, usual class: inhibitors. P11473. AID 504847; also: potency is read from the fitted curve at half-maximal effect; % is scaled to controls: 0 for no effect and ±100 for the full control effect
# Target sequence (P11473 whole entry, looked up): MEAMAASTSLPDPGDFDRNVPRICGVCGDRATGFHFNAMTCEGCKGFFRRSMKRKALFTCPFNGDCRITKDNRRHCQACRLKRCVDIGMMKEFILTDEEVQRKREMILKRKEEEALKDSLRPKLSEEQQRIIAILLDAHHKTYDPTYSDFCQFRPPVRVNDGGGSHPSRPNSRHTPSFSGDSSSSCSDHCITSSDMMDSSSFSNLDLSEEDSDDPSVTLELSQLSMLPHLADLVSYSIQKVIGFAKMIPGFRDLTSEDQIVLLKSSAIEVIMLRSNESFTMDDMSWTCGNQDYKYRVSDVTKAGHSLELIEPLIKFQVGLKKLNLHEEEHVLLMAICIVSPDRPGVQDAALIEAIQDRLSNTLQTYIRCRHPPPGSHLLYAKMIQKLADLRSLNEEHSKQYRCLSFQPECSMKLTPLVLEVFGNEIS
#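 Fluorescence polarization assay of small-molecule disruption of VDR binding to coregulator peptide SRC2-3. Compounds and controls pin-transferred, then read after 2 h incubation at ambient room temperature.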
# USP1-UAF1 confirm: USP1-UAF1 deubiquitinase inhibition validated; shares compounds with VDR inhibitor; Potency, µM (series often up to 114 µM), without a hit: at the highest dose activity change, negative = inhibition, hits mostly inhibitors; AID 540327; Ub-Rhodamine cleavage, fluorescence kinetic read; 50 tested, 50% active
# VDR inh confirm: confirmation of human vitamin D receptor inhibitors | 840 tested, 89% active | Potency, µM, actives largely listed as inhibitors | shares compounds with VDR inhibitor | VDR-coactivator inhibition assay, qHTS confirmation | AID 602199; also: potency is read from the fitted curve at half-maximal effect
# VDR FP fluor: blocks human VDR-coactivator binding in fluorescein assay. shares compounds with VDR inhibitor. 840 tested, 48% active. Potency, µM (doses to about 57.1 µM), inactives show at the highest dose activity change, negative = inhibition, usual class: inhibitors. VDR-coactivator binding, fluorescein fluorescence polarization; also: potency is read from the fitted curve at half-maximal effect
# VDR bla reporter: VDR (human) inhibition, cell-based beta-lactamase validation; shares compounds with VDR inhibitor; VDR beta-lactamase reporter cells, FRET ratio; cells co-treated with VDR agonist LG190178; Potency, µM (highest dose often 46.1 µM), without a hit: top-dose activity change, negative = inhibition, usual class: inhibitors; 840 tested, 23% active; also: potency is read from the fitted curve at half-maximal effect; % is scaled to controls: 0 for no effect and ±100 for the full control effect
# VDR viability: cytotoxic in counter-screen for VDR inhibitors. 840 tested, 18% active. AID 602204. Potency, µM (top dose mostly 48.3 µM), inactives show at the top dose activity change, negative = cytotoxicity, hits mostly cytotoxic. cytotoxicity counter-screen, cell viability, qHTS. shares compounds with VDR inhibitor;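 also: potency is read from the fitted curve at half-maximal effect; plate controls were DMSO for no effect and high-concentration cycloheximide for full effect; nearly all actives have a fitted effect of over 75% in size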
# * marks the source's active call; other numbers are inactive results; ? = inconclusive; · = no result given; [ ] = another dose, or the depositor's remark. This is a sample that favours compounds with a hit; in the whole collection about 6% have one here. Calls follow the shape of the dose curve; as a rule, active = well fitted curve in the direction sought with a large enough effect; inconclusive = small, poorly fitted or top-dose-only effect, or another doubt; inactive = no such curve, though single readings can be large; an effect the other way counts as inactive or inconclusive.
SMILES,Sfp PPTase inh,Tau FP inhib,PLK1 PBD inh,Tau fluor cs,Tau ThT inhib,VDR inhibitor,VDR inh confirm,VDR FP fluor,VDR bla reporter,VDR viability,others
COc1ccc(/C=C/c2c([N+](=O)[O-])c(=O)n(C)c(=O)n2C)cc1O,-2%,0%,-7%,-10%,-19%,-12%,·,·,·,·,
Cc1cccc(C)c1NC(=O)c1nc(S(=O)(=O)Cc2ccccc2F)ncc1Cl,·,·,·,·,·,·,?,4µM*,6.5µM*,?,
O=C(Nc1ccccc1F)c1nc(S(=O)(=O)Cc2ccccc2F)ncc1Cl,·,2%,·,-8%,?,14µM*,2.8*,8.9µM*,?,12µM*,
CC(=O)Oc1cccc(/C=c2\sc3nc(-c4ccco4)nn3c2=O)c1,-13%,-8%,?,-6%,?,?,11*,?,0%,18%,
CC(C)CCC[C@@H](C)[C@@H]1CC[C@H]2C3=CC=C4CC(O)CC[C@]4(C)[C@H]3CC[C@@]21C (stereo not given in full),?,·,·,·,·,28µM*,?,-3%,?,?,
O=C(/C=C/[C@H]1O[C@@H](n2cnc3c(NC(=O)c4ccccc4)ncnc32)[C@H](O)[C@@H]1O)NCc1cccs1,·,·,-4%,·,·,·,·,·,·,·,
O=C(Nc1ccc(F)cc1)c1nc(S(=O)(=O)Cc2ccccc2)ncc1Cl,?,·,17µM*,·,·,?,3.5*,2.8µM*,3.3µM*,19µM*,
COc1ccc(CCNc2nc(-c3ccc(NC(C)=O)cc3)cs2)cc1OC,-24%,7%,-15%,?,?,-6%,·,·,·,·,
CC(C)(C)NC(=O)C(c1ccccc1F)n1c(=O)c(-c2ccccc2)nc2ccccc21 (stereo not given),·,·,-9%,·,·,·,·,·,·,·,
O=c1cc(-c2ccccc2)oc2ccc(Br)cc12,·,·,3%,·,·,-19%,·,·,·,·,
O=C(CN1C(=O)S/C(=C\c2ccc(O)c([N+](=O)[O-])c2)C1=O)Nc1ccc(N2CCOCC2)cc1,?,·,?,·,·,-10%,·,·,·,·,
Cc1ccc(C2=NOC(=O)/C2=C\c2ccccc2)cc1,·,·,3.4µM*,·,·,32µM*,7.5*,?,0%,30%,
Cc1cc2c(c(=O)o1)C1O[C@](c3ccsc3)(Cc3cc(C#N)ccc31)O2,-3%,·,·,·,·,·,·,·,·,·,
O=C(O)COc1cccc(-c2ocnc2-c2nc(-c3ccccc3)c(-c3ccccc3)o2)c1,?,-12%,·,4%,-14%,?,·,·,·,·,USP1-UAF1 confirm=59µM*
Cc1cccc(CNc2ccnc(-c3ccccc3C(F)(F)F)n2)c1,3%,·,·,·,·,-2%,·,·,·,·,
Cc1ccc2oc(-c3cc(NC(=O)c4ccco4)ccc3Cl)nc2c1,·,?,·,?,-11%,?,·,·,·,·,
Cc1c(Cc2ccc3c(c2)OCO3)sc(NC(=O)c2cccc3ccccc23)c1C(N)=O,35µM*,?,6µM*,?,?,?,10*,14µM*,?,-26%,
O=C(CSc1ccc(-c2cccnc2)nn1)Nc1ccc(F)cc1F,6%,·,-6%,·,·,-6%,·,·,·,·,
CCOc1cc(/C=C2\C(=O)ON=C2c2ccccc2)cc(Br)c1O,79µM*,·,?,·,·,25µM*,3.8*,179%,?,-11%,
COc1ccccc1/C=C1\CCCC2=C1Nc1nnnn1C2c1ccccc1OC (stereo not given),50µM*,-2%,?,15%,?,?,?,?,?,-4%,
O=C1CSC(=Nc2ccc(Cl)cc2)N1Cc1ccco1,?,11%,-4%,-3%,-8%,-15%,·,·,·,·,
Ic1ccc(N2CCN(Cc3c[nH]c4ncccc34)CC2)cc1,4%,-2%,-13%,-20%,-9%,?,·,·,·,·,USP1-UAF1 confirm=?
O=C(c1ccccc1)C(O)c1ccccc1 (stereo not given),-2%,·,-9%,·,·,2%,·,·,·,·,
Cc1cc(/C=N/NC(=O)c2ccncc2)c(C)n1-c1ccccc1,9%,-1%,-1%,-11%,-16%,14%,·,·,·,·,
Cc1cc(Sc2ccc([N+](=O)[O-])cn2)ccc1Br,·,·,-1%,·,·,-24%,·,·,·,·,
SMILES,Sfp PPTase inh,Tau FP inhib,PLK1 PBD inh,Tau fluor cs,Tau ThT inhib,VDR inhibitor,VDR inh confirm,VDR FP fluor,VDR bla reporter,VDR viability,others
CC(N=Cc1cccc(O)c1O)c1ccccc1 (stereo not given),?,?,?,?,5µM*,50µM*,20*,10µM*,12µM*,-17%,
COc1ccccc1C1=NNC(=Nc2cccc(S(=O)(=O)N(C)C)c2)SC1,-93%,?,-19%,-23%,?,?,?,?,2%,?,
COc1ccc(/C=C2/C(=O)N(c3ccccc3)N=C2C)cc1Br,50µM*,·,2.1µM*,·,·,50µM*,9.5*,?,20%,4%,
Cc1cc(C(=O)CSc2nnnn2C)c(C)n1Cc1ccco1,-5%,11%,-2%,-4%,-9%,7%,·,·,·,·,
Cc1nnc(NC(=O)c2nc(S(=O)(=O)Cc3ccccc3)ncc2Cl)s1,?,?,-22%,-27%,?,?,16*,13µM*,2.3µM*,4.2µM*,
COc1cc(/C=C/C(=O)c2cccc([N+](=O)[O-])c2)cc(OC)c1OC,-15%,0%,?,?,?,?,2.2*,2.5µM*,?,?,
CC(=O)Nc1ccc(C(=O)NCCCSc2ccccc2)cc1,·,·,3%,·,·,2%,·,·,·,·,
Cc1c(C(=O)Nc2nc(-c3ccccn3)cs2)oc2ccccc12,·,·,12µM*,·,·,89µM*,21*,-13%,?,?,
Cc1ccc(NC(=O)C2=C(c3ccccc3)S(=O)(=O)CCS2(=O)=O)cc1,16µM*,28µM*,6µM*,-29%,28µM*,?,6.3*,8.9µM*,6.5µM*,?,
